# Assay results reported in the supplement of paper PMC12282887.
# ± gives the standard deviation of the averaged measurements.
# Key:
# Assay in all cases: promoter activity interaction Z-score (Lux/OD deviation from empty-vector control); higher = stronger promoter induction by the compound
# [1] = test system: E. coli BW25113 acrABp lux reporter
# Method in brief: (§1)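 At 37°C, E. coli BW25113 reporter cultures in 40 µl LB Lennox in 384-well plates were read for OD600 and luminescence every 30 min for 12 h. Windows were 0–8 h for wild type and 1–9 h for deletion strains, and wells under 10% of the median growth value were removed. The score is the Z-transformed residual of growth-normalised luminescence against a control fit.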
# [2] = test system: E. coli BW25113 marRABp lux reporter
# Method in brief: as §1
# [3] = test system: E. coli BW25113 micFp lux reporter
# Method in brief: as §1
# [4] = test system: E. coli BW25113 ompFp lux reporter
# Method in brief: as §1
# [5] = test system: E. coli BW25113 robp lux reporter
# Method in brief: as §1
# [6] = test system: E. coli BW25113 soxSp lux reporter
# Method in brief: as §1
# [7] = test system: E. coli BW25113 tolCp lux reporter
# Method in brief: as §1
# [8] = 0.26 µg/ml, genetic background: wild type
# [9] = 0.26 µg/ml, genetic background: ΔmarA
# [10] = 0.26 µg/ml, genetic background: Δrob
# [11] = 0.26 µg/ml, genetic background: ΔsoxS
# [12] = 0.52 µg/ml, genetic background: wild type
# [13] = 0.52 µg/ml, genetic background: ΔmarA
# [14] = 0.52 µg/ml, genetic background: Δrob
# [15] = 0.52 µg/ml, genetic background: ΔsoxS
# [16] = 1 µg/ml, genetic background: wild type
# [17] = 1 µg/ml, genetic background: ΔmarA
# [18] = 1 µg/ml, genetic background: Δrob
# [19] = 1 µg/ml, genetic background: ΔsoxS
# [20] = 2.1 µg/ml, genetic background: wild type
# [21] = 2.1 µg/ml, genetic background: ΔmarA
# [22] = 2.1 µg/ml, genetic background: Δrob
# [23] = 2.1 µg/ml, genetic background: ΔsoxS
structure (smiles),measurement,setting,value
CCC[C@@H]1C[C@@H](C(=O)N[C@@H]([C@H]2O[C@H](SC)[C@H](O)[C@@H](O)[C@H]2O)[C@H](C)Cl)N(C)C1 [Clindamycin],promoter activity interaction Z-score,[1]; [8],0.462 ± 0.13
same,promoter activity interaction Z-score,[1]; [9],0.688 ± 0.64
same,promoter activity interaction Z-score,[1]; [10],0.443 ± 0.12
same,promoter activity interaction Z-score,[1]; [11],0.20427 ± 5.4e-05
same,promoter activity interaction Z-score,[1]; [12],0.0439 ± 0.28
same,promoter activity interaction Z-score,[1]; [13],0.0236 ± 0.74
same,promoter activity interaction Z-score,[1]; [14],0.389 ± 0.16
same,promoter activity interaction Z-score,[1]; [15],0.296 ± 0.26
same,promoter activity interaction Z-score,[1]; [16],0.0522 ± 0.49
same,promoter activity interaction Z-score,[1]; [17],-0.845 ± 0.54
same,promoter activity interaction Z-score,[1]; [18],0.554 ± 0.027
same,promoter activity interaction Z-score,[1]; [19],0.424 ± 0.19
same,promoter activity interaction Z-score,[1]; [20],0.541 ± 0.29
same,promoter activity interaction Z-score,[1]; [21],-1.07 ± 0.54
same,promoter activity interaction Z-score,[1]; [22],0.386 ± 0.14
same,promoter activity interaction Z-score,[1]; [23],0.958 ± 1.2
same,promoter activity interaction Z-score,[2]; [8],0.333 ± 0.029
same,promoter activity interaction Z-score,[2]; [9],0.0595 ± 0.25
same,promoter activity interaction Z-score,[2]; [10],0.168 ± 0.043
same,promoter activity interaction Z-score,[2]; [11],0.145 ± 0.068
same,promoter activity interaction Z-score,[2]; [12],-0.369 ± 0.4
same,promoter activity interaction Z-score,[2]; [13],0.0444 ± 0.093
same,promoter activity interaction Z-score,[2]; [14],0.0402 ± 0.096
same,promoter activity interaction Z-score,[2]; [15],0.279 ± 0.051
same,promoter activity interaction Z-score,[2]; [16],0.363 ± 0.56
same,promoter activity interaction Z-score,[2]; [17],-0.225 ± 0.051
same,promoter activity interaction Z-score,[2]; [18],0.279 ± 0.32
same,promoter activity interaction Z-score,[2]; [19],0.414 ± 0.023
same,promoter activity interaction Z-score,[2]; [20],0.13 ± 0.11
same,promoter activity interaction Z-score,[2]; [21],-0.108 ± 0.33
same,promoter activity interaction Z-score,[2]; [22],0.449 ± 0.032
same,promoter activity interaction Z-score,[2]; [23],0.869 ± 0.17
same,promoter activity interaction Z-score,[3]; [8],0.509 ± 0.54
same,promoter activity interaction Z-score,[3]; [9],0.0727 ± 0.038
same,promoter activity interaction Z-score,[3]; [10],-0.112 ± 0.21
same,promoter activity interaction Z-score,[3]; [11],-0.295 ± 0.22
same,promoter activity interaction Z-score,[3]; [12],-0.308 ± 0.46
same,promoter activity interaction Z-score,[3]; [13],-0.109 ± 0.1
same,promoter activity interaction Z-score,[3]; [14],0.00775 ± 0.06
same,promoter activity interaction Z-score,[3]; [15],-0.12048 ± 8.2e-05
same,promoter activity interaction Z-score,[3]; [16],-0.107 ± 0.47
same,promoter activity interaction Z-score,[3]; [17],-0.106 ± 0.01
same,promoter activity interaction Z-score,[3]; [18],-0.0738 ± 0.2
same,promoter activity interaction Z-score,[3]; [19],0.189 ± 0.27
same,promoter activity interaction Z-score,[3]; [20],0.291 ± 0.71
same,promoter activity interaction Z-score,[3]; [21],-0.2694 ± 0.0025
same,promoter activity interaction Z-score,[3]; [22],0.0565 ± 0.17
same,promoter activity interaction Z-score,[3]; [23],0.457 ± 0.16
same,promoter activity interaction Z-score,[4]; [8],0.86 ± 0.48
same,promoter activity interaction Z-score,[4]; [9],0.602 ± 0.034
same,promoter activity interaction Z-score,[4]; [10],0.184 ± 0.088
same,promoter activity interaction Z-score,[4]; [11],-0.129 ± 0.28
same,promoter activity interaction Z-score,[4]; [12],0.0844 ± 0.74
same,promoter activity interaction Z-score,[4]; [13],0.364 ± 0.24
same,promoter activity interaction Z-score,[4]; [14],0.973 ± 0.091
same,promoter activity interaction Z-score,[4]; [15],0.0417 ± 0.17
same,promoter activity interaction Z-score,[4]; [16],0.629 ± 1
same,promoter activity interaction Z-score,[4]; [17],0.255 ± 0.36
same,promoter activity interaction Z-score,[4]; [18],0.164 ± 0.52
same,promoter activity interaction Z-score,[4]; [19],0.389 ± 0.074
same,promoter activity interaction Z-score,[4]; [20],1.41 ± 0.49
same,promoter activity interaction Z-score,[4]; [21],0.484 ± 0.28
same,promoter activity interaction Z-score,[4]; [22],0.877 ± 0.67
same,promoter activity interaction Z-score,[4]; [23],1.71 ± 1.1
same,promoter activity interaction Z-score,[5]; [8],0.81 ± 0.04
same,promoter activity interaction Z-score,[5]; [9],0.716 ± 0.3
same,promoter activity interaction Z-score,[5]; [10],0.204 ± 0.64
same,promoter activity interaction Z-score,[5]; [11],0.581 ± 0.019
same,promoter activity interaction Z-score,[5]; [12],0.0509 ± 0.11
same,promoter activity interaction Z-score,[5]; [13],0.27 ± 0.26
same,promoter activity interaction Z-score,[5]; [14],-0.0366 ± 0.51
same,promoter activity interaction Z-score,[5]; [15],0.513 ± 0.74
same,promoter activity interaction Z-score,[5]; [16],0.553 ± 1.1
same,promoter activity interaction Z-score,[5]; [17],0.0526 ± 0.64
same,promoter activity interaction Z-score,[5]; [18],0.0577 ± 0.99
same,promoter activity interaction Z-score,[5]; [19],0.531 ± 0.43
same,promoter activity interaction Z-score,[5]; [20],-0.23 ± 0.084
same,promoter activity interaction Z-score,[5]; [21],-0.785 ± 0.17
same,promoter activity interaction Z-score,[5]; [22],-0.582 ± 0.73
same,promoter activity interaction Z-score,[5]; [23],-0.589 ± 0.59
same,promoter activity interaction Z-score,[6]; [8],0.148 ± 0.1
same,promoter activity interaction Z-score,[6]; [9],0.331 ± 0.014
same,promoter activity interaction Z-score,[6]; [10],0.202 ± 0.053
same,promoter activity interaction Z-score,[6]; [11],0.316 ± 0.0083
same,promoter activity interaction Z-score,[6]; [12],-0.237 ± 0.079
same,promoter activity interaction Z-score,[6]; [13],0.237 ± 0.021
same,promoter activity interaction Z-score,[6]; [14],0.217 ± 0.043
same,promoter activity interaction Z-score,[6]; [15],0.23 ± 0.076
same,promoter activity interaction Z-score,[6]; [16],0.0391 ± 0.054
same,promoter activity interaction Z-score,[6]; [17],0.244 ± 0.1
same,promoter activity interaction Z-score,[6]; [18],0.0504 ± 0.034
same,promoter activity interaction Z-score,[6]; [19],0.138 ± 0.2
same,promoter activity interaction Z-score,[6]; [20],-0.0707 ± 0.029
same,promoter activity interaction Z-score,[6]; [21],0.0916 ± 0.17
same,promoter activity interaction Z-score,[6]; [22],0.0849 ± 0.32
same,promoter activity interaction Z-score,[6]; [23],0.0804 ± 0.017
same,promoter activity interaction Z-score,[7]; [8],-0.169 ± 0.35
same,promoter activity interaction Z-score,[7]; [9],0.807 ± 0.31
same,promoter activity interaction Z-score,[7]; [10],0.395 ± 0.66
same,promoter activity interaction Z-score,[7]; [11],-0.505 ± 0.044
same,promoter activity interaction Z-score,[7]; [12],0.223 ± 1
same,promoter activity interaction Z-score,[7]; [13],0.212 ± 1.3
same,promoter activity interaction Z-score,[7]; [14],0.229 ± 0.18
same,promoter activity interaction Z-score,[7]; [15],0.282 ± 0.71
same,promoter activity interaction Z-score,[7]; [16],-0.594 ± 0.74
same,promoter activity interaction Z-score,[7]; [17],0.0618 ± 0.085
same,promoter activity interaction Z-score,[7]; [18],-0.255 ± 0.54
same,promoter activity interaction Z-score,[7]; [19],0.674 ± 0.27
same,promoter activity interaction Z-score,[7]; [20],-0.385 ± 0.39
same,promoter activity interaction Z-score,[7]; [21],-0.307 ± 0.67
same,promoter activity interaction Z-score,[7]; [22],0.0932 ± 0.95
same,promoter activity interaction Z-score,[7]; [23],0.0435 ± 0.33
